Assay results published in the supplement of paper PMC6555819.

Key:
Assay in all cases: PBM binding z-score (relative to random genomic background probes); higher = stronger binding; sequences stand for … in GC…GCGATTGACAGCGTAGAATGAAGG
[1] = test system: FXR:RXRa (NR concentration 270 nM, RXRa partner concentration 90 nM)
Outline: (§1)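 Probes were double-stranded and carried 34-nt variable regions with direct-repeat seeds, single-nucleotide variants, half-site ablations and random human genomic background sequences, printed on custom Agilent 4×180K protein-binding microarrays. Arrays were incubated 1 h with ligand-free nuclear receptor dimers in PBS pH 7.4, 2% milk, 0.02% Triton X-100, 1 mM DTT, 0.2 mg/mL BSA and 0.4 mg/ml salmon testes DNA. Antibodies against each partner (one per run) detected binding, and scanned fluorescence was regression-normalized. Binding z-scores use the random background probes as reference.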

[2] = test system: LXRa:RXRa (NR concentration 270 nM, RXRa partner concentration 90 nM)
Outline: as §1

[3] = test system: LXRa homodimer (NR concentration 270 nM)
Outline: as §1

[4] = test system: LXRb:RXRa (NR concentration 270 nM, RXRa partner concentration 90 nM)
Outline: as §1

[5] = test system: LXRb homodimer (NR concentration 270 nM)
Outline: as §1

[6] = test system: PPARa:RXRa (NR concentration 270 nM, RXRa partner concentration 90 nM)
Outline: as §1

[7] = test system: PPARg:RXRa (NR concentration 180 nM, RXRa partner concentration 90 nM)
Outline: as §1

[8] = test system: PPARg:RXRa 270nM:90nM, anti-RXR (NR concentration 270 nM, RXRa partner concentration 90 nM)
Outline: as §1

[9] = test system: PPARg:RXRa 30nM:10nM, anti-RXR (NR concentration 30 nM, RXRa partner concentration 10 nM)
Outline: as §1

[10] = test system: PPARg:RXRa 90nM:30nM, anti-RXR (NR concentration 90 nM, RXRa partner concentration 30 nM)
Outline: as §1

[11] = test system: PPARg:RXRa DBDmut IVT, anti-RXR (DBD mutation: RXRa K156A/R161A, NR concentration 270 nM, RXRa partner concentration 90 nM)
Outline: as §1

[12] = test system: PPARg:RXRa IVT, anti-PPARg (NR concentration 270 nM, RXRa partner concentration 90 nM)
Outline: as §1

[13] = test system: PPARg DBDmut:RXRa IVT, anti-PPARg (DBD mutation: PPARg1 K132A/R137A, NR concentration 270 nM, RXRa partner concentration 90 nM)
Outline: as §1

[14] = test system: PPARg DBDmut IVT, anti-PPARg (DBD mutation: PPARg1 K132A/R137A, NR concentration 270 nM)
Outline: as §1

[15] = test system: PPARg homodimer (NR concentration 180 nM)
Outline: as §1

[16] = test system: PXR:RXRa (NR concentration 270 nM, RXRa partner concentration 90 nM)
Outline: as §1

[17] = test system: PXR homodimer (NR concentration 270 nM)
Outline: as §1

[18] = test system: RARa:RXR (NR concentration 270 nM, RXRa partner concentration 90 nM)
Outline: as §1

[19] = test system: RARa homodimer (NR concentration 270 nM)
Outline: as §1

[20] = test system: RARb:RXRa (NR concentration 270 nM, RXRa partner concentration 90 nM)
Outline: as §1

| Sequence | PBM binding z-score [1] | PBM binding z-score [2] | PBM binding z-score [3] | PBM binding z-score [4] | PBM binding z-score [5] | PBM binding z-score [6] | PBM binding z-score [7] | PBM binding z-score [8] | PBM binding z-score [9] | PBM binding z-score [10] | PBM binding z-score [11] | PBM binding z-score [12] | PBM binding z-score [13] | PBM binding z-score [14] | PBM binding z-score [15] | PBM binding z-score [16] | PBM binding z-score [17] | PBM binding z-score [18] | PBM binding z-score [19] | PBM binding z-score [20] |
| --- | --- | --- | --- | --- | --- | --- | --- | --- | --- | --- | --- | --- | --- | --- | --- | --- | --- | --- | --- | --- |
| TCTAGTTGGTCAATGGTCACACACTCGAAATGCG | 0.812 | 0.861 | 0.28 | 0.966 | 0.461 | 1.74 | 2.89 | 4.7 | 4.08 | 4.79 | 2.15 | 2.54 | 0.677 | 1.19 | 1.32 | 0.698 | -0.0663 | 0.893 | 0.846 | 1.62 |
| TCTAGCAGGCCAGAGGGTCACCCAAGAGGTACGG | 1.31 | 1.35 | -0.606 | 1.36 | -0.868 | 2.83 | 1.73 | 2.84 | 1.92 | 2.71 | 0.386 | 0.974 | -0.634 | -0.348 | 0.411 | 2 | -0.502 | 2.95 | 0.0468 | 2.43 |
| ACAGACAGGTGAGTGAAGGTAACTCACCTGGACG | 0.567 | 0.338 | -0.604 | -0.347 | -0.328 | 0.358 | 0.593 | 0.216 | 0.0231 | -0.144 | 0.281 | 1.01 | 0.307 | 0.131 | -0.03 | -0.17 | -0.14 | 0.495 | -0.345 | 0.553 |
| ACTCGGAGGACAAAGGTCAGAGATACGCCAGTGA | 4.21 | 4.08 | 1.83 | 3.54 | 0.52 | 4.69 | 7.66 | 6.85 | 6.73 | 7.24 | 0.715 | 3.35 | 0.221 | -0.524 | 4.07 | 4.02 | 0.592 | 5.15 | 1.44 | 4.56 |
| AGAATGAGGTTAAGAACAGGGAAACAGAATACAT | 2.13 | 1.7 | 0.291 | 1.87 | 0.264 | 3.18 | 2.15 | 2.05 | 0.811 | 1.34 | 2.35 | 2.23 | 1.48 | 0.955 | 0.811 | 1.13 | 0.635 | 1.61 | 0.514 | 1.87 |
| CGTCCACGGTCAGAGAGGTCAGTGAATGCCGAGT | 2.16 | 1.89 | 1.45 | 1.77 | -0.73 | 2.33 | 0.382 | 0.996 | -0.638 | 0.247 | 0.449 | 1.17 | -1.02 | -1.36 | 2.07 | 3.13 | 2.89 | 2.83 | 0.503 | 3.95 |
| TTACCAAGGTGAACGTCGTTGATCCCTCTGTAGA | 0.766 | 0.802 | -0.455 | 1.01 | -0.681 | 1.99 | 0.984 | 1.25 | 0.514 | 1.07 | 2.54 | 3.17 | 0.0811 | 1.09 | 0.021 | 0.627 | -0.305 | 1.26 | -0.00319 | 1.77 |
| AATAGAGGGTCACTAGGCCAGAGTAGGTACGAAT | 4.62 | 3.5 | 0.324 | 2.81 | -0.0545 | 4.99 | 6.44 | 5.59 | 2.33 | 4.4 | 3.57 | 5.33 | 0.782 | 0.194 | 1.04 | 1.95 | -0.034 | 2.89 | 0.102 | 3.69 |
| TCGAGTAGGTTAGGGGCGTTCAGAATGGCGTCGA | 0.341 | 0.362 | -0.22 | 0.565 | -0.227 | 0.892 | 0.197 | 1.54 | 0.846 | 1.56 | 1.69 | 1.26 | 0.15 | -0.777 | 0.542 | 0.471 | 0.0132 | 0.223 | -0.263 | 0.552 |
| CCGACTGGGGCAGAAAGGTTAACATACCATCCGG | 0.257 | 0.795 | 0.102 | 1.32 | -1.1 | 2.45 | 1.92 | 2.76 | 1.1 | 2.38 | 1.78 | 2.39 | -0.202 | -1.36 | 1.53 | 1.19 | -0.126 | 1.95 | 0.0538 | 1.98 |
| ATCTCTAGGTAAAATTTCAGTGAATCCCGAGGAT | 0.303 | 0.0302 | -0.0647 | 0.162 | 1.26 | 0.181 | 0.177 | 0.563 | 0.504 | 0.487 | 1.67 | 1.35 | 0.773 | 1.87 | 0.138 | -0.0385 | -0.0342 | 0.0546 | 0.744 | 0.377 |
| GGAACGAGGGCTTTCGAGTTGATAGCATGGCGAT | -0.242 | -0.418 | -0.465 | -0.655 | -0.894 | -0.173 | 0.0484 | -0.127 | -0.533 | -0.499 | 0.386 | -0.141 | -0.402 | -0.448 | -0.921 | 0.129 | -0.343 | 0.0983 | -0.868 | -0.36 |
| AGAATGTGGTTATACGTAGATCAGGGAAGAAAGT | 0.107 | 0.271 | 0.177 | 0.318 | -0.0614 | 0.259 | 0.647 | 0.356 | 0.568 | 0.428 | -0.104 | 0.38 | 1.04 | 0.755 | 0.355 | 0.214 | 0.82 | 0.282 | 0.734 | 0.0601 |
| TGTCAAAGTTCAAAGGTAACGTACGTATCCACAC | 7.21 | 6.37 | 4.32 | 4.74 | 1.52 | 5.75 | 8.65 | 7.29 | 4.86 | 7.11 | 0.385 | 4.52 | 2.01 | 1.18 | 3.53 | 5.63 | 3 | 6.3 | 1.11 | 4.92 |
